These results are taken from PubChem BioAssay AID1851 (National Center for Advancing Translational Sciences (NCATS), 2009).

Screen size: about 16,000 compounds; about 4,000 (25%) were called active. Inconclusive results (about 26%) are left out. Calls follow the shape of the dose curve; as a rule, active = well fitted curve in the direction sought with a large enough effect; inconclusive = small, poorly fitted or top-dose-only effect, or effect the other way; inactive = no such curve, though single readings can be large or run the other way. Only a sample is shown.
% is scaled to controls: 0 for no effect and ±100 for the full control effect.

Chain of Cytochrome P450 2C9 (Homo sapiens) (P11712 whole entry, looked up): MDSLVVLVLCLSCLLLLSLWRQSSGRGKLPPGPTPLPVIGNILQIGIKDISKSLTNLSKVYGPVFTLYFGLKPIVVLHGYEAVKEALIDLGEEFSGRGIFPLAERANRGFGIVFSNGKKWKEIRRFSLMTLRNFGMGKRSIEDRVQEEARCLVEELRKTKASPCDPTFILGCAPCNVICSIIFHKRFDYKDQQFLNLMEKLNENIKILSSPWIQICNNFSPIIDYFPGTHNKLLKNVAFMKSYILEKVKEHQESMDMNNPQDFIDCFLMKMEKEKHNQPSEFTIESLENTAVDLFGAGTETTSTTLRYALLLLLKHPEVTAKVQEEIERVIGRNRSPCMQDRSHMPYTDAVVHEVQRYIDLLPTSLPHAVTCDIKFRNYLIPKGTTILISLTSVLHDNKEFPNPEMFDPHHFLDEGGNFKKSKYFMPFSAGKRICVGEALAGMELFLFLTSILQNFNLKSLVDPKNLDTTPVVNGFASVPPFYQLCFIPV

The test concerns the target Cytochrome P450 2C9 (Homo sapiens) (UniProt P11712). The experiment in a line: Cytochrome panel assay with activity outcomes. Particulars: recombinant CYP, pro-luciferin dealkylation, luminescence, p450-cyp2c9; series mostly up to 57.1 µM; activity, negative = inhibition: at the top concentration.
`Cc1ccc(SCCNC(=S)Nc2ccc(C)c(C)c2)cc1`: the AC50 (as a rule, the concentration giving half of the maximal activity seen) was 12.6 µM (active).
`CNCC[C@H](Oc1ccccc1C)c1ccccc1`: the “activity, negative = inhibition” value was -19.6% (inactive).
Same read-out and setting: with `COc1c(N2CCN(C(=S)Nc3ccc(F)cc3)C(C)C2)c(F)cc2c(=O)c(C(=O)O)cn(C3CC3)c12` (stereo not given) the figure was -20.8% (inactive).
In the case of `CC(=O)n1nc(-c2ccco2)nc1N`, the “activity, negative = inhibition” value is -29.7% (inactive).
As to `COc1ccc2[nH]cc(CCNc3ncnc4ccc(-c5cccnc5)cc34)c2c1`, the AC50 is 1 µM (active).
`CNc1cc(NS(=O)(=O)c2ccc(N)cc2)nc(NC)n1`: the AC50 is 2 µM (active).
As to `CC(=O)NCCNc1ncnc2ccc(-c3ccccc3C(F)(F)F)cc12`, the activity, negative = inhibition was 5.92% [at 2.29 µM] (inactive).
Take `CN(C)CCCNC(=O)c1cc2c3ccccc3n(C)c2s1`: the “activity, negative = inhibition” value is -7.37% (inactive).
On the same count and under the same terms, next, `CCOc1cc(CN2CCN(c3ccc(C(C)=O)cc3)CC2)ccc1OC`: -29% (inactive).
In the case of `O=S(=O)(c1ccccc1)N1CCCC1c1nc2ccccc2s1` (stereo not given), the AC50 is 12.6 µM (active).
For `Cc1cccc(C(=O)NC2CCN(C(=O)N3CCOCC3)CC2)c1`, the “activity, negative = inhibition” value was -27% (inactive).
On the same count and under the same terms, next, `COC(=O)C/C=C\[C@@H](C)[C@@H](/C=N\OC[C@@H](O)[C@H]1O[C@H]2OC(C)(C)O[C@H]2[C@@H]1O)NS(=O)(=O)c1ccc(C)cc1`: 2.11% [at 11.4 µM] (inactive); `O=C(O)CCCSc1ccccc1`: 14.8% [at 11.4 µM] (inactive); `COc1ccc(-n2c(=O)c(-c3cccs3)nc3cnc(Nc4cccc(OC)c4)nc32)cc1`: 5.73% (inactive).
On to `Cc1ccccc1OCC(=O)OC1CCN(C)CC1`, for which the “activity, negative = inhibition” value was -10.2% (inactive).
Turning to `COc1cc(-c2nnc(COC(=O)c3c4c(nc5ccccc35)CCCC4)o2)cc(OC)c1OC`, the AC50 is 2 µM (active).
Still for that read-out and setting: next, `Cc1cc(C)c(C(N)=O)c(SCC(=O)c2ccc(Cl)cc2)n1`: 12.6 µM (active).
As for `Cc1cc(C)cc(OCC(=O)NNC(=O)c2cc(C)[nH]n2)c1`, the concentration at half-maximal activity (AC50) is 28.2 µM (active).
Take `COC(=O)N1CCC2(CCCN(Cc3ccccc3)C2)CC1`: the “activity, negative = inhibition” value was 0.0487% (inactive).
As for `Clc1ncccc1-c1nc2ccccc2n1Cc1ccccc1`, the AC50 is 15.8 µM (active).
As to `CCN(CC)C(=O)C1=C(C)NC(=S)NC1c1cn(-c2ccccc2)nc1-c1ccc(Cl)cc1` (stereo not given), the “activity, negative = inhibition” value is -22.4% (inactive).
Consider `CN(C)C(=O)c1ccc(-c2cncnc2NCc2cccnc2)cc1`, for which the activity, negative = inhibition is 8.29% [at 2.29 µM] (inactive).
Regarding `Cc1noc(C)c1C(=O)N1CCC2(CCCN(c3ccncc3)C2)CC1`, the “activity, negative = inhibition” value is 9.67% (inactive).
The same measure, in the same setting: with `Cc1ccc(CNC(=O)Cn2cncn2)cc1` the figure was -26.5% (inactive).
For `CC(C)(C)c1ccc(C(=O)NCCC(=O)NCc2ccco2)cc1`, the concentration at half-maximal activity (AC50) was 2.24 µM (active).
As for `N#CCCn1c(=O)c(-c2cc(F)cc(F)c2)nc2cnc(N3CCOCC3)nc21`, the “activity, negative = inhibition” value is 15.9% (inactive).
With `S=C1SCN(CCN2CCOCC2)CN1Cc1ccccc1`, the half-maximal activity concentration (AC50) was 12.6 µM (active).
In the case of `CCOC(=O)C(=CNCC(=O)O)C(=O)OCC`, the AC50 result is “inactive”.
On the same count and under the same terms, next, `Cc1ccc(S(=O)(=O)c2c(C)nn(C(C)(C)C)c2OC(=O)c2cccs2)cc1`: 3.16 µM (active).
Regarding `CCOc1ccc(OCc2ccc(C(=O)NCc3cccnc3)o2)cc1`, the AC50 was 12.6 µM (active).
Still for that read-out and setting: with `COC(=O)[C@@]1(Cc2ccccc2)[C@H]2c3cc(C(=O)N4CCCC4)n(Cc4ccsc4Br)c3C[C@H]2CN1C(=O)c1ccccc1` the figure was 2 µM (active).
Regarding `O=c1c(-c2ccc(Cl)cc2)nc2cnc(N3CCNCC3)nc2n1Cc1cccs1`, the concentration at half-maximal activity (AC50) is 20 µM (active).
For the molecule `CC(=O)OC[C@H]1O[C@@H](O/N=C(\C)CCN2CCCCc3nc(C)c(C)cc32)[C@H](OC(C)=O)[C@@H](OC(C)=O)[C@H]1OC(C)=O`, the activity, negative = inhibition is 23.5% [at 11.4 µM] (inactive).
On the same count and under the same terms, next, `CC(C)[C@](N)(C(=O)O)c1ccccc1`: -6.77% [at 11.4 µM] (inactive).
With `O=C(c1ccncc1)N1CCC2(CC1)CN(c1ncccn1)C2`, the “activity, negative = inhibition” value was -0.965% (inactive).
The same measure, in the same setting: next, `COCCNc1nc(-c2ccccc2C(F)(F)F)nc2ccccc12`: -9.26% [at 2.29 µM] (inactive); `CN1CCN(c2ncc3nc(-c4ccccc4)c(=O)n(Cc4cccs4)c3n2)CC1`: -19.8% (inactive); `CCCCNC(=O)C1CCN(Cc2ccccn2)CC1`: -9.44% (inactive).
For `COc1ccc(N2C(=O)CC(S/C(N)=N/N=C(\C)c3cccs3)C2=O)cc1` (stereo not given), the AC50 is 3.98 µM (active).
On to `O=C(O)Cc1cc(I)c(Oc2ccc(O)c(I)c2)c(I)c1`, for which the half-maximal activity concentration (AC50) was 5.01 µM (active).
Regarding `Cc1nc2ncnn2c(C)c1CCC(=O)NCc1ccco1`, the “activity, negative = inhibition” value is 15.9% (inactive).
Take `COCCn1c(=O)c(-c2ccc(F)cc2)nc2cncnc21`: the “activity, negative = inhibition” value was -8.81% (inactive).
Still for that read-out and setting: with `c1ccc(-c2noc(-c3ccc4ccccc4c3)n2)cc1` the figure was -19.2% (inactive); with `O=C(O)C1(C(=O)O)CCN(S(=O)(=O)c2ccccc2)CC1`, -9.03% [at 11.4 µM] (inactive).
Regarding `O=C1C(Cc2ccccc2)SC(=Nc2ccccc2)N1c1ccccc1` (stereo not given), the AC50 is 15.8 µM (active).
Same read-out and setting: with `CCCC(=O)NC(Nc1ccccc1F)C(Cl)(Cl)Cl` (stereo not given) the figure was 8.91 µM (active).
Same read-out and setting: with `COc1ccc2c(c1OC)C(=O)O[C@@H]2[C@H]1c2c(cc3c(c2OC)OCO3)CCN1C` the figure was 0.126 µM (active).
On to `c1ccc(Nc2nc(-c3cccnc3)nc3ccccc23)cc1`, for which the activity, negative = inhibition was -0.938% [at 2.29 µM] (inactive).
For the molecule `COc1ccc(O[C@H]2C=C[C@@H](c3ccccc3)O[C@H]2COC(=O)CC/C(C)=N\OC[C@@H](O)[C@H]2O[C@H]3OC(C)(C)O[C@H]3[C@@H]2O)cc1`, the AC50 is 1.58 µM (active).
For the molecule `O=C(O)CCCCCn1c(SCC(=O)N2CCCC2)nc2ccsc2c1=O`, the “activity, negative = inhibition” value is -13.4% (inactive).
